# Screens deposited in PubChem BioAssay by National Center for Advancing Translational Sciences (NCATS).
# In the library only some 8.1% were active in any assay of this set; here they are far more common.
# VP16 counter – VP16 counterscreen qHTS for inhibitors of ROR gamma transcriptional activity | Drosophila S2 Gal4-VP16 UAS-luciferase, luminescence, 20 h | Potency, µM (highest dose often 53.6 µM), without a hit: top-dose activity, negative = inhibition, most hits filed as inhibitors | 3.5% of 310,000 active;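 further: Gal4-VP16 expression switched on by copper sulfate through the metallothionein promoter; on the % scale 0 is the no-effect control and ±100 the full control effect; nearly all actives have a fitted effect of over 50% in size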
# PINK1 expr mod – A Quantitative High throughput Screen to Identify Chemical Modulators of PINK1 Expression | PINK1 immunofluorescence, high-content cytometry, 24 h | Potency, µM (doses to about 76.6 µM), without a hit: at the top dose activation (PINK1 increase), hits mostly activators | 0.2% of 410,000 active; active means well fitted activation curve with a large enough effect; inconclusive means small, poorly fitted or top-dose-only effect; cell line not stated here; further: % of control where 0% means no effect; nearly all actives have a fitted effect of over 65% in size
#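 PINK1 protein, normally rapidly degraded, was detected by immunofluorescence after 24 hour compound treatment of a stable cell line. Titration data (5 concentrations) came from laser-scanning cytometry, with CCCP-treated wells as controls.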
# ClpP mod – qHTS Assay for Activators of ClpP; ATP-dependent Clp protease proteolytic subunit (Bacillus subtilis (strain 168)), P80244; purified B. subtilis ClpP, FRET peptide cleavage, 20 min; Potency, µM (highest dose often 57.5 µM), without a hit: at the top dose activity change, negative = active; 1.9% of 340,000 active; AID 651965, 2013; active means well fitted falling curve with a large enough effect; inconclusive means small, poorly fitted or top-dose-only effect; inactive means no such curve, though single readings can be large or run the other way; further: the source files actives as falling curves though it sought activators and does not explain the sign; nearly all actives have a fitted effect of over 65% in size
# Target sequence (P80244 whole entry, looked up): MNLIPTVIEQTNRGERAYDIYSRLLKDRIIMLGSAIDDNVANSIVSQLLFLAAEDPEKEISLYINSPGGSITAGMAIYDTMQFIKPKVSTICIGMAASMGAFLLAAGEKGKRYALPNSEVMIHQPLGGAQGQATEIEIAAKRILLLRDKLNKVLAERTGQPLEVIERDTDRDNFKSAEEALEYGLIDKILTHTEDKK
#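 Purified B. subtilis ClpP, 10 microg/mL final in Tris/HCl pH8 with KCl, BSA, glycerol and Tween-20, cleaved an Abz/nitrotyrosine-quenched decapeptide. Fluorescence (ex 320, em 430) was read at 0 and 20 min at room temperature. Delta was normalized to 5.8 microM ADEP and DMSO/no-enzyme controls.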
# Epigenetic derep – Quantitative High-Throughput Screen for Regulators of Epigenetic Control | Potency, µM (top dose mostly 53.9 µM), inactives show top-dose GFP activation, hits mostly activators | 0.2% of 280,000 active | murine LDR cells, GFP reporter derepression, 30 h; further: % of control where 0% means no effect; nearly all actives have a fitted effect of over 60% in size
#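 Murine LDR cells carrying a silenced, genomically integrated CMV-driven GFP reporter were exposed to compound for 30 hours at 37 C. After PBS washes, GFP-positive cells (20–120 um objects) were counted by laser-scanning microplate cytometry.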
# Sfp inh – qHTS Assay for Inhibitors of Bacillus subtilis Sfp phosphopantetheinyl transferase (PPTase); Biochemical Sfp PPTase activity, qHTS; AID 1490, 2009; 3.5% of 310,000 active; 4'-phosphopantetheinyl transferase ffp (Bacillus subtilis), Q9F4F7; Potency, µM, inactives show largest response in the series, negative = inhibition, most hits filed as inhibitors;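 further: the enzyme is Sfp with the accession as filed and its product quenches rhodamine fluorescence; 0% = enzyme reaction without inhibitor and -100% = no enzyme wells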
#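 After 15 min at room temperature with compound, 15 nM Sfp received 5 uM rhodamine-CoA plus 12.5 uM BHQ-2-ybbR (50 mM Hepes pH 7.6, 10 mM MgCl2). Rate came from the fluorescence difference over 30 min, ex 525/em 598 nm.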
# RORgamma inh – qHTS for inhibitors of ROR gamma transcriptional activity; Nuclear receptor ROR-gamma (Mus musculus), P51450; Drosophila S2 Gal4-RORgamma UAS-luciferase reporter, 20 h; Potency, µM (titrated, usually from 53.6 µM), for the others: top-dose activity change, negative = inhibition, actives largely listed as inhibitors; 5.4% of 310,000 active; AID 2551, 2010; further: on the % scale 0 is the no-effect control and ±100 the full control effect; nearly all actives have a fitted effect of over 60% in size
# Target sequence (P51450 whole entry, looked up, the tested form may be a part): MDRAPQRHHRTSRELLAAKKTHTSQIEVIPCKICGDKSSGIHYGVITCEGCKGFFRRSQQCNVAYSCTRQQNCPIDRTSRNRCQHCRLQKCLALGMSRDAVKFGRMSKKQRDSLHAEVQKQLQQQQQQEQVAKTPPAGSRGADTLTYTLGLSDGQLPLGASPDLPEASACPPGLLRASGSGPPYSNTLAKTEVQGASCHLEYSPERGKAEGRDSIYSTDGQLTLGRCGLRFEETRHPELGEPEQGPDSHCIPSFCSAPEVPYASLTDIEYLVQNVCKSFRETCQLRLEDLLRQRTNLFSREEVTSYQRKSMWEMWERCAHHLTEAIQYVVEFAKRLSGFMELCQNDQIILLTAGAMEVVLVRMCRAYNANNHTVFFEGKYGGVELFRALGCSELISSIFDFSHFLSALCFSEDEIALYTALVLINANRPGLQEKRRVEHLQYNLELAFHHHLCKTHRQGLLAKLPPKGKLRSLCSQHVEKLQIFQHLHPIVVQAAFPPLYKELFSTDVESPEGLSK
#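 Luciferase reporter read in Schneider cells carrying Gal4-RORγ (mouse) and UAS-Photinus luciferase; cells given compound 1 h before 700 uM copper sulfate induction, then incubated 20 h at ambient temperature.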
# An asterisk follows results filed as active; ? = inconclusive; . = no result shown; ! = not confirmed by another sample; [ ] = remark or other dose. Unless noted, the call rests on the fitted dose curve; in most records, active means well fitted curve in the direction sought with a large enough effect; inconclusive means small, poorly fitted or top-dose-only effect, or another doubt; inactive means no such curve, though single readings can be large; an effect the other way counts as inactive or inconclusive. Potency means the concentration at half of the fitted maximal effect.
SMILES,VP16 counter,PINK1 expr mod,ClpP mod,Epigenetic derep,Sfp inh,RORgamma inh
COc1cc(NS(=O)(=O)c2ccc(NC(=S)NC(=O)c3ccco3)cc2)nc(OC)n1,10%,1%,0%,-4%,-25%,-3%
CCCS(=O)(=O)c1nc(S(=O)(=O)c2ccc(C)cc2)c(N2CCc3ccccc3C2)s1,?,-2%,-2%,-1%,-9%,8.9µM*
COc1ccc(NC(=O)CSc2ncc(-c3ccc(Cl)cc3)[nH]2)cc1OC,.,-1%,-2%,2%,.,.
N#Cc1sc2nc(-c3cccs3)cc(-c3ccc(Cl)cc3)c2c1N,-3%,29%[38.3 µM],-6%,14µM*,-1%,-18%
COc1cc(-c2noc(-c3ccc(N4CCN(C)CC4)c([N+](=O)[O-])c3)n2)cc(OC)c1OC,.,2%,1%,-4%,.,.
CSc1ncccc1C(=O)OCC(=O)NCCC1=CCCCC1,.,?,0%,.,.,.
O=C(c1ccco1)N1N=C(C2CCCCC2)CC1(O)C(F)(F)F (stereo unspecified),5%,5%,.,0%,8%,8%
CCN(CC)c1ccc(C(=O)NC(=S)N2CCN(Cc3ccc4c(c3)OCO4)CC2)cc1,7.1µM*,1%,-1%,0%,3%,6.3µM*
CCOC(=O)CNC(=O)CSc1nc2cccnc2n1Cc1ccccc1,-3%,2%,-5%,-12%,3%,7%
O=C(NC1CCCC1)c1cc(Cl)ccc1[N+](=O)[O-],7%,0%,-1%,-1%,11%,-1%
Nc1nc(Nc2ccccc2)nc(N2CCOCC2)c1[N+](=O)[O-],-4%,-1%,16µM*,-3%,-2%,?
COc1cc2c(c(OC)c1OC)-c1c(cc(OC)c(OC)c1OC)CC(C)C(C)C2 (stereo unspecified),?,.,.,.,-22%,?
Cc1ccc(S(=O)(=O)C(CNC(=O)COc2ccc(Cl)cc2)c2ccco2)cc1 (stereo unspecified),.,3%,-2%,1%,.,.
COc1ccc(CN2CCOc3ccc(CN4CCC(Oc5cccnc5)CC4)cc3C2)cc1,.,-1%,.,.,.,.
N#C/C(=C(/O)c1cccc(F)c1)c1nc2ccccc2s1,13%,40µM*,-4%,-2%,-6%,?
COc1ccc(C(=O)N/N=C/c2ccccc2OC(=O)c2ccccc2)cc1,5µM*,4%,.,.,4%,3.5µM*
CC/C(=N\NC(=S)Nc1cc(C)ccc1C)c1ccc(OC(F)F)cc1,-100%,25%,1%,-1%,?,?
C[N+]1(CC(=O)c2ccc(Oc3ccccc3)cc2)CCOCC1,.,.,1%,.,.,.
COc1ccc(Cc2nc3ccc(C(=O)NCCn4ccnc4C)cc3o2)cc1OC,-5%,2%,32µM*,.,1%,1%
COC(=O)CCS(=O)(=O)c1nc(-c2ccccc2)cc(C(F)(F)F)n1,5.6µM*,-5%[38.3 µM],-7%,2%,-21%,7.1µM*
CCOc1ccc(-n2ccnc2SCC(=O)N2CCCc3ccccc32)cc1,?,-1%,-7%,-1%,-22%,7.1µM*
CN(C)Cc1ccccc1-c1cc(-n2ccnc2)ncn1,8%,2%,.,3%,50µM*,17%
CCCCc1nc(NCCO)c(C#N)c2c1CCCC2,-2%,0%,4%,-3%,15%,41%
CCCCn1c(=N)n(CC(=O)c2ccco2)c2ccccc21,-11%,.,-1%,-1%,12%,-30%
CCOC(=O)c1oc2ccc(S(=O)(=O)n3nc(-c4ccc(OC)cc4)cc3N)cc2c1C,-16%,10%,0%,-1%,?,29%
SMILES,VP16 counter,PINK1 expr mod,ClpP mod,Epigenetic derep,Sfp inh,RORgamma inh
Cc1ccc(S(=O)(=O)N2CCN(c3nc(Nc4ccccc4O)nc4ccccc34)CC2)cc1,.,0%,2%,.,.,.
COC(=O)CNc1c(-c2ccccn2)nc2ccc(Br)cn12,?,0%,6%,-1%,28µM*,?
Cc1cc(-c2ccc(C)c(S(=O)(=O)N(C)c3ccc(C)c(C)c3)c2)on1,.,2%,0%,-4%,.,.
CC(C)(C)N=C1NN=C(c2ccc(Cl)cc2)CS1,?,?,-2%,1%,1%,7.1µM*
CC[C@@H](C)[C@@H](CO[C@@H](Cc1ccccc1)C(=O)N[C@@H](CCS(C)(=O)=O)C(=O)OC(C)C)NC[C@@H](N)CS,-2%,.,.,0%,-27%,-1%
CC(C)CCOCC(O)CCC(=O)NNC(=S)Nc1ccccc1 (stereo unspecified),?,2%,-3%,2%,5%,11µM*
CCOC(=O)c1c(C)[nH]c(C)c1S(=O)(=O)N1CCN(c2ccc(Cl)cc2)CC1,.,-1%,0%,0%,.,.
CCC(C)Sc1cccc(-c2nc3cc(C)ccn3c2NC2CCCCC2)c1 (stereo unspecified),.,14µM*,14µM*!,.,.,.
O=C(COc1ccccc1)Nc1ncn[nH]1,-12%,0%,0%,0%,?,-1%
Cc1cc(C)cc(NC(=O)N2CCN(C(=O)c3nsc4ccccc34)CC2)c1,.,-1%,1%,-3%,.,.
CC1C/C(=N\NC(=S)NCc2ccccc2)CC(C)(C)C1 (stereo unspecified),2.8µM*,4%,1%,7%,-24%,1.3µM*
CS(=O)(=O)c1cccc(-c2nnc(NC(=O)c3ccc4c(c3)OCCO4)o2)c1,.,1%,-3%,4%,.,.
COC(=O)c1ccccc1NC(=O)Cn1c(CCC(=O)O)ccc1-c1cccs1,18%,0%,-4%,0%,56µM*,11%
COc1cccc(NC(=O)CN2CCSc3ccccc32)c1,8%,4%,1%,0%,63µM*,19%
CCOc1cc(/C=C/c2cc(C(=O)O)c3ccccc3n2)ccc1O,?,0%,-5%,0%,-3%,?
CCOc1ccc2oc(C(=O)OCC(=O)NC(=O)NC3CCCC3)c(C)c2c1,-20%,1%,22µM*,-1%,17%,26%
CCOC(=O)c1sc(NC(C)=O)nc1C,-2%,-1%[38.3 µM],-1%,0%,56µM*,44%
Cn1nnnc1SCCCNCc1ccccc1OCc1ccccc1F,.,0%,-1%,-2%,.,.
Nc1cccc2[nH]cnc12,.,.,-26%,.,.,.
O=C(/C=C/c1cccs1)N1CCc2ccccc21,?,2%,2%,-1%,-1%,8.9µM*
